# From PubChem BioAssay (NCATS)
# “And” between values parts separate entries of the source, which are not always exact repeats. Identical values can stand only once. Records with an inconclusive call do not appear. The source made the active and inactive calls. Unless noted, calls follow the shape of the dose curve; as a rule, active = well fitted inhibition curve with a large enough effect; inconclusive = small, poorly fitted or top-dose-only effect; inactive = flat fitted curve, though single readings scatter.
# Legend:
# [1] = qHTS drug screen for cell cycle checkpoint inhibitors in PARPi-resistant BRCA-mutant ovarian cancer cell lines. (AID 1963452; calls by dose curve); conditions: PEO1/OlaR viability, CellTiter-Glo luminescence, 96 h, stronger effect = lower value
# In short: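 PEO1, PEO4 and PEO1/OlaR ovarian cancer cells, 600 per well, exposed 96 h at 37C to a dilution series. Viability read by CellTiter-Glo luminescence, normalized to DMSO and empty wells; activity summarized as Z-AUC.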
# [2] = qHTS for identification of novel therapeutic agents for treatment of microphthalmiaassociated transcription factor (MiT) renal cell carcinoma (RCC) (AID 1963991); conditions: CellTiter-Glo, 48 h, stronger effect = lower value;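 also: curves scaled with 100% = DMSO viability and 0% = empty wells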
# In short: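 UOK109/UOK124/UOK145 (TFE3 fusions, three partners); 500 cells/well; MIPE v4.0, 1912 cpds, 11 conc.; 48 h, 37 C; CellTiter-Glo, 15 min RT; lum. Norm.: DMSO 100%, empty 0%.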
# [3] = qHTS profiling for inhibitors of Plasmodium falciparum proliferation (AID 504749); also: nearly all actives have a fitted effect of over 60% in size; also: potency is read from the fitted curve at half-maximal effect;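 as to activity, negative = inhibition: 0% = DMSO vehicle and full inhibition = artemisinin control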; conditions: P. falciparum in erythrocytes, SYBR Green DNA, 72 h
# In short: (§1)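 SYBR Green fluorescence (ex 485 nm, em 535 nm) reports parasite DNA after 72 h compound exposure of infected red cells at 0.3% parasitemia, 2.5% hematocrit; signal normalized to 0.29 uM artemisinin and vehicle wells.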
# 3D7 = experiment: as above; conditions: P. falciparum in erythrocytes, SYBR Green DNA, 72 h; series mostly up to 28.7 µM
# In short: as §1
# 7G8 = experiment: as above; conditions: P. falciparum in erythrocytes, SYBR Green DNA, 72 h; series mostly up to 28.7 µM
# In short: as §1
# AA1029 = experiment: as above; conditions: P. falciparum in erythrocytes, SYBR Green DNA, 72 h; series mostly up to 28.7 µM
# In short: as §1
# AS120 = experiment: as above; conditions: P. falciparum in erythrocytes, SYBR Green DNA, 72 h; series mostly up to 28.7 µM
# In short: as §1
# ATS189 = experiment: as above; conditions: P. falciparum in erythrocytes, SYBR Green DNA, 72 h; series mostly up to 28.7 µM
# In short: as §1
# ATS95 = experiment: as above; conditions: P. falciparum in erythrocytes, SYBR Green DNA, 72 h; series mostly up to 28.7 µM
# In short: as §1
# C2A = experiment: as above; conditions: P. falciparum in erythrocytes, SYBR Green DNA, 72 h; series mostly up to 28.7 µM
# In short: as §1
# CP185 = experiment: as above; conditions: P. falciparum in erythrocytes, SYBR Green DNA, 72 h; series mostly up to 28.7 µM
# In short: as §1
# CP191 = experiment: as above; conditions: P. falciparum in erythrocytes, SYBR Green DNA, 72 h; series mostly up to 28.7 µM
# In short: as §1
# CP192 = experiment: as above; conditions: P. falciparum in erythrocytes, SYBR Green DNA, 72 h; series mostly up to 28.7 µM
# In short: as §1
# CP194 = experiment: as above; conditions: P. falciparum in erythrocytes, SYBR Green DNA, 72 h; series mostly up to 28.7 µM
# In short: as §1
# [4] = measured here: PEO1 parental Z-AUC
# [5] = TFE3-RCC UOK109 viability, measured here: UOK109 Z-AUC
# [6] = TFE3-RCC viability, measured here: UOK124 Z-AUC
# [7] = TFE3-RCC viability, measured here: UOK145 Z-AUC
# [8] = at 28.7 µM (top of the series), parasite line A
# [9] = at 28.7 µM (top of the series), parasite line B
smiles,measurement,setting,value
COc1nc(-c2ccc3c(c2)OCO3)n(-c2ccc(NC(=O)CSc3ccccc3)cc2)n1,Z-AUC,[1],1.83 (inactive)
same,Z-AUC,[1]; [4],1.23
same,Z-AUC,[1]; measured here: PEO4 Z-AUC,1.19
same,z-score,[2]; [5],0.687
same,z-score,[2]; [6],0.0138
same,z-score,[2]; [7],0.717
CCc1ccc(CCOc2ccc(CC3SC(=O)NC3=O)cc2)nc1 (stereo unspecified),Z-AUC,[1],0.827 (inactive)
same,Z-AUC,[1]; [4],0.268
same,Z-AUC,[1]; measured here: PEO4 Z-AUC,0.973
same,z-score,[2]; [5],1.53
same,z-score,[2]; [6],0.584
same,z-score,[2]; [7],0.551
same,"activity, negative = inhibition",[3]; [8],8.32% (inactive)
same,"activity, negative = inhibition",[3]; [9],6.57% (inactive)
same,Potency,3D7,inactive
same,Potency,7G8,inactive
same,Potency,AA1029,inactive
same,Potency,AS120,inactive
same,Potency,ATS189,inactive
same,Potency,ATS95,inactive
same,Potency,C2A,inactive
same,Potency,CP185,inactive
same,Potency,CP191,inactive
same,Potency,CP192,inactive
same,Potency,CP194,inactive
COc1ccc(-c2c(-c3ccc(O)cc3O)n[nH]c2C)cc1,Z-AUC,[1],0.835 (inactive)
same,Z-AUC,[1]; [4],0.673
same,Z-AUC,[1]; measured here: PEO4 Z-AUC,1.1
COc1ccc(CC2=NN3C([C@@H](CCc4ccccc4)[C@@H](C)O)=NC(C)C3C(=O)N2)cc1OC (stereo partly specified),Z-AUC,[1],-0.34 (inactive)
same,Z-AUC,[1]; [4],0.752
same,Z-AUC,[1]; measured here: PEO4 Z-AUC,0.704
same,z-score,[2]; [5],1.24
same,z-score,[2]; [6],0.967
same,z-score,[2]; [7],0.717
N#Cc1ccc(C(c2ccc(C#N)cc2)n2cncn2)cc1,Z-AUC,[1],1.61 (inactive)
same,Z-AUC,[1]; [4],1.56
same,Z-AUC,[1]; measured here: PEO4 Z-AUC,1.79
same,"activity, negative = inhibition","[3]; at 12.8 µM (top of the series), parasite line A",0.0131% (inactive)
same,"activity, negative = inhibition","[3]; at 12.8 µM (top of the series), parasite line B",3.12% (inactive)
same,Potency,3D7,inactive
same,Potency,7G8,inactive
same,Potency,AA1029,inactive
same,Potency,AS120,inactive
same,Potency,ATS189,inactive
same,Potency,ATS95,inactive
same,Potency,C2A,inactive
same,Potency,CP185,inactive
same,Potency,CP191,inactive
same,Potency,CP192,inactive
same,Potency,CP194,inactive
O=C1CCc2cc(OCCCCc3nnnn3C3CCCCC3)ccc2N1,Z-AUC,[1],-1.35 (inactive)
same,Z-AUC,[1]; [4],-0.972
same,Z-AUC,[1]; measured here: PEO4 Z-AUC,-0.778
same,z-score,[2]; [5],0.489
same,z-score,[2]; [6],0.136
same,z-score,[2]; [7],0.331
same,Potency,3D7,inactive
same,Potency,7G8,inactive
same,Potency,ATS95,inactive
same,Potency,CP191,inactive
same,Potency,CP192,inactive
same,Potency,CP194,inactive
c1ccc([C@H]2CN3CCSC3=N2)cc1,Z-AUC,[1],-0.761 (inactive)
same,Z-AUC,[1]; [4],-0.401
same,Z-AUC,[1]; measured here: PEO4 Z-AUC,-0.638
same,z-score,[2]; [5],0.343
same,z-score,[2]; [6],0.703
same,z-score,[2]; [7],0.523
C1COC(NC(C2CC2)C2CC2)=N1,Z-AUC,[1],-0.361 (inactive)
same,Z-AUC,[1]; [4],-0.558
same,Z-AUC,[1]; measured here: PEO4 Z-AUC,-0.616
same,z-score,[2]; [5],0.422
same,z-score,[2]; [6],0.218
same,z-score,[2]; [7],0.0437
same,Potency,[3]; parasite line A,7.94 µM (active)
same,Potency,3D7,inactive
same,Potency,7G8,12.6 µM (active)
same,Potency,AS120,12.6 µM (active)
same,Potency,ATS189,inactive
same,Potency,CP185,inactive
same,Potency,CP192,inactive
Nc1cccc(S(=O)(=O)N2CCCN(S(=O)(=O)c3ccc4c(c3)OCCO4)CC2)c1,Z-AUC,[1],1.03 (inactive)
same,Z-AUC,[1]; [4],0.843
same,Z-AUC,[1]; measured here: PEO4 Z-AUC,0.787
same,z-score,[2]; [5],0.453
same,z-score,[2]; [6],0.564
same,z-score,[2]; [7],0.252
NCCCC(N)(C(=O)O)C(F)F (stereo unspecified),Z-AUC,[1],0.209 (inactive)
same,Z-AUC,[1]; [4],0.253
same,Z-AUC,[1]; measured here: PEO4 Z-AUC,1.05
same,"activity, negative = inhibition",[3]; [8],2.98% (inactive)
same,"activity, negative = inhibition",[3]; [9],4.55% (inactive)
same,Potency,3D7,inactive
same,Potency,7G8,inactive
same,Potency,AA1029,inactive
same,Potency,AS120,inactive
same,Potency,ATS189,inactive
same,Potency,ATS95,inactive
same,Potency,C2A,inactive
same,Potency,CP185,inactive
same,Potency,CP191,inactive
same,Potency,CP192,inactive
same,Potency,CP194,inactive
Cc1cnc(NC(=O)C2=C(O)c3ccccc3S(=O)(=O)N2C)s1,Z-AUC,[1],0.682 (inactive) and 1.14 (inactive) and 0.871 (inactive)
same,Z-AUC,[1]; [4],0.615 and 0.579 and 0.604
same,Z-AUC,[1]; measured here: PEO4 Z-AUC,0.593 and 0.643 and 0.888
same,z-score,[2]; [5],0.549
same,z-score,[2]; [6],0.223
same,z-score,[2]; [7],0.231
CC(C)c1onc(-c2c(Cl)cccc2Cl)c1COc1ccc(/C=C/c2cccc(C(=O)O)c2)c(Cl)c1,Z-AUC,[1],0.394 (inactive)
same,Z-AUC,[1]; [4],-0.0133
same,Z-AUC,[1]; measured here: PEO4 Z-AUC,0.0704
Cc1n[nH]c(C)c1Cc1sc2c(c1C(=O)N1C[C@H](O)CO1)c(=O)n(C)c(=O)n2CC(C)C,Z-AUC,[1],-0.106 (inactive)
same,Z-AUC,[1]; [4],-0.977
same,Z-AUC,[1]; measured here: PEO4 Z-AUC,-0.228
same,z-score,[2]; [5],0.549
same,z-score,[2]; [6],0.656
same,z-score,[2]; [7],0.704
NC[C@H](O)c1ccc(O)c(O)c1,Z-AUC,[1],-0.408 (inactive)
same,Z-AUC,[1]; [4],-0.854
same,Z-AUC,[1]; measured here: PEO4 Z-AUC,-0.505
same,z-score,[2]; [5],0.441
same,z-score,[2]; [6],0.472
same,z-score,[2]; [7],0.785
same,"activity, negative = inhibition",[3]; [8],5.08% (inactive)
same,"activity, negative = inhibition",[3]; [9],9.63% (inactive)
same,Potency,3D7,inactive
same,Potency,7G8,inactive
same,Potency,AA1029,inactive
same,Potency,AS120,inactive
same,Potency,ATS189,inactive
same,Potency,ATS95,inactive
same,Potency,C2A,inactive
same,Potency,CP185,inactive
same,Potency,CP191,inactive
same,Potency,CP194,inactive
